Hit rate of the full screen: of about 13,000 compounds, about 3,200 (25%) showed an effect of 50% or more. Some of the results follow.
system: P. falciparum stage V gametocytes; set-up: BacTiter-Glo ATP luminescence viability of purified stage V gametocytes in 384-well plates, per cent inhibition versus DMSO; conditions: 48 h, 5 µM; inhibitor

Compound	% Inhibition
COc1ccc(C(C(=O)NC2CCN(C[C@H](O)c3ccnc4ccc(OC)cc34)CC2)N2CCN(c3ccc(Cl)c(Cl)c3)CC2)cc1 (stereo partly drawn) [TCMDC-141101]	14.7%
Cc1cc(N)nc2ccc(-c3cccc(CN)c3)cc12 [TCMDC-137784]	92.85%
CCn1ccc2c(N3CCCS3(=O)=O)cc(C(=O)N[C@@H](Cc3ccccc3)[C@H](O)CNC(C)(C)CCCC(C)C)cc21 [TCMDC-135312]	65.79%
Fc1cc(Cl)ccc1Nc1ccnc2cc(-c3ccc(CN4CCCCC4)o3)ccc12 [TCMDC-138396]	9.087%
N#Cc1ccc2nc(-c3cc(-c4cccc(F)c4)cnc3N)[nH]c2c1 [TCMDC-133133]	-54.5%
Fc1ccc2nc(-c3cccc(-c4ccc(CN5CCN(c6cnccn6)CC5)cc4)c3)[nH]c2c1 [TCMDC-132679]	21.91%
CN(C)Cc1ccc(-c2ccc3ccnc(N)c3c2)cc1 [TCMDC-136790]	60.33%
O=C(Nc1ccc(C(=O)Oc2ccc(-c3ccccc3)cc2)cc1)N[C@@H](Cc1ccc(O)cc1)C(=O)NC1CCN(Cc2ccc(O)cc2)C1 (stereo partly drawn) [TCMDC-135361]	-42.48%
CCC(NC[C@@H](O)[C@H](Cc1ccccc1)NC(=O)c1cc(C2CCCC2)cc(N2CCCC2=O)c1)c1cccc(Cl)c1 (stereo partly drawn) [TCMDC-135265]	4.239%
Cc1c(C(=O)Nc2cc(Sc3ccc(F)cc3)cc([N+](=O)[O-])c2)sc2ncn(Cc3ccccc3F)c(=O)c12 [TCMDC-125703]	1.963%
Cc1cc(N[C@@H](Cc2ccccc2)C(=O)NCCCOC(C)C)nc(NCC2CCCCC2)n1 [TCMDC-134931]	30.55%
O=S(=O)(c1ccc2ccccc2c1)N1CCCN(Cc2ccc(OCCCN3CCCCC3)cc2)CC1 [TCMDC-141721]	52.58%
CC1(C)N=C(NC(=O)c2cc([N+](=O)[O-])cc([N+](=O)[O-])c2)N=C(N)N1OCc1cccc2ccccc12 [TCMDC-131584]	-17.03%
CCOC(=O)c1cccc(NC(=O)Nc2cccc(-c3ncc(OCCCN)c4c3nc(-c3nonc3N)n4CC)c2)c1 [TCMDC-136205]	109.2%
CC(=O)Nc1cccc(C(=O)Nc2cccc(-c3ccc(-c4nc5c(C)cccc5[nH]4)cc3)c2)c1 [TCMDC-132136]	-12.3%
COc1ccc2nccc([C@@H](O)CN3CCC(NC(=O)C(c4cc5ccccc5s4)N4CC(C)OC(C)C4)CC3)c2c1 (stereo partly drawn) [TCMDC-140995]	7.748%
Clc1ccc(-c2cc(-c3csc(NCCN4CCOCC4)n3)on2)c(Cl)c1 [TCMDC-140322]	15.06%
Cc1cccc(-c2ccc3c(c2)CC(NCc2cccc(-n4ccnc4)c2)C3)c1 (stereo not drawn) [TCMDC-134831]	2.381%
Cc1cccc2[nH]c(-c3cccc(-c4ccc(NC(=O)NC(C)C)cc4)c3)nc12 [TCMDC-133251]	-14.46%
CCc1sc(N2CCC(C)CC2)nc1C(=O)Nc1ccc(F)cc1C(F)(F)F [TCMDC-134663]	-1.278%
N#Cc1cccc(NC(=O)Nc2cccc(-c3cccc(-c4nc5ccccc5[nH]4)c3)c2)c1 [TCMDC-133193]	-45.89%

Compound	% Inhibition
CCc1cn2c3c(cc(C(=O)N[C@@H](Cc4ccccc4)[C@H](O)CNCC(C)C)cc13)N(C)S(=O)(=O)CC2 [TCMDC-135804]	36.82%
COc1cccc(-c2cccc(CNC3CCN(CC4Cn5c(=O)ccc6ccc(F)c4c65)CC3)c2)c1 (stereo not drawn) [TCMDC-134412]	5.028%
CCN(CCNC(=O)Nc1cc(C(F)(F)F)cc(C(F)(F)F)c1)c1cccc(C)c1 [TCMDC-140386]	-30.95%
Cc1cccc2nc(-c3cccc(-c4cccc(C(=O)NCCN5CCCC5)c4)c3)[nH]c12 [TCMDC-132323]	21.11%
CCN(CC)c1nc(N)c2c(N)nc3c(c2c1C#N)C(=O)CN3Cc1ccccc1 [TCMDC-125024]	94.19%
O=C(Nc1ccc(OC2CCN(Cc3ccco3)CC2)c(Cl)c1)c1ccc2ncccc2c1 [TCMDC-133984]	86.08%
COc1ccccc1Nc1nc(C)cc(NCc2ccc(-c3c(C)noc3C)cc2)n1 [TCMDC-133453]	12.57%
Cc1ccc(C)c(Cn2ccc3nc(Cl)nc(Cl)c32)c1 [TCMDC-137818]	13.19%
CN(C)CCCNCCS(=O)(=O)c1cccc(Nc2ccc(-c3cccc(N(C)C)c3)cn2)c1 [TCMDC-134369]	11.18%
CC(=O)Nc1ccc(CN2CCC(NC(=O)c3ccc(-c4cccc(Cl)c4)s3)CC2)cc1 [TCMDC-134334]	14.56%
CCCCCN1CCCC1CNS(=O)(=O)c1cccc(C(=O)Nc2cccc(C(F)(F)F)c2)c1 (stereo not drawn) [TCMDC-133686]	-82.32%
COc1cc(NC(=O)c2cc([N+](=O)[O-])ccc2NC(=O)CNC2CCCCC2C)cc(OC)c1 (stereo not drawn) [TCMDC-125301]	-14.04%
C=C1C(C(=O)OCC)=CN(CC)c2cc(O[C@H]3CCN(C(=O)OC(C)(C)C)C3)ccc21 [TCMDC-135646]	47.67%
N#Cc1ccc(-c2ccc(C(=O)NCCCCN3CC=C(c4ccc5c(c4OCC4CC4)CCCC5)CC3)cc2)cc1 [TCMDC-138756]	42.6%
COc1cc2nc(NCCCO)nc(Nc3ccc(Oc4ccccc4)cc3)c2cc1OC [TCMDC-138255]	110.2%
Clc1ccc2c(NCc3ccccn3)ccnc2c1 [TCMDC-125103]	3.053%
CCc1ccc(C2CCN(CCCCNC(=O)c3ccc(-c4ccc(C#N)cc4)cc3)CC2)c(OCCO)c1 [TCMDC-138765]	-6.555%
Nc1cccc(CNCc2cccc(-c3csc(-c4nc5ccccc5[nH]4)c3)c2)c1 [TCMDC-132925]	-31.54%
CN(C)CCCOc1ccc(CN2CC[C@H](NC(=O)c3ccc(Cl)c(Cl)c3)C2)c2ccccc12 [TCMDC-140267]	76.67%
CC(Cc1ccc(NC(=O)c2ccc(CC(C)NCc3ccc(Cl)cc3)cc2)cc1)NCCc1cccc(Cl)c1 (stereo not drawn) [TCMDC-139810]	112.2%
CC(C)C[C@H](NC(=O)c1cc2ccccc2s1)C(=O)N[C@H]1CCN(Cc2ccc(I)c(OCCN3CCCC3)c2)C1 [TCMDC-140287]	56%

Compound	% Inhibition
O=C(C=Cc1ccc(Cl)c(Cl)c1)NCCCCCN1CCC(CCCNS(=O)(=O)c2ccc(F)cc2)CC1 [TCMDC-139589]	110.7%
COc1ccc2nccc([C@@H](O)CN3CCC(NCCOc4ccccc4C(F)(F)F)CC3)c2c1 [TCMDC-140713]	37.87%
CC(C)Cc1cnc2nc(N)nc(N)c2c1 [TCMDC-137923]	48.38%
CN1CCN(c2ccc(-c3cccc(NC(=O)c4cccc(Cl)c4)c3)nn2)CC1 [TCMDC-125348]	20.42%
CC1(C)N=C(N)N=C(N)N1OCCCCON1C(N)=NC(N)=NC1(C)C [TCMDC-131630]	2.586%
COc1ccc(OC)c(CC2c3ccc(Br)c(O)c3CCN2C)c1 (stereo not drawn) [TCMDC-137439]	12.74%
CC(C)COc1ccc(Cl)cc1Cc1ccc(-c2nc3ccc(C(F)(F)F)cc3[nH]2)o1 [TCMDC-136563]	61.92%
CCCCCCCN1CCC(CC(=O)Nc2ccnc3ccc(OC)cc23)CC1 [TCMDC-139181]	71.31%
COc1cc(C)nc2ccc(NC(=O)c3ccc(C(=O)Nc4ccc5nc(C)cc(OC)c5c4)cc3)cc12 [TCMDC-139502]	14.93%
Cc1ccc(-c2ccc3c(c2)C=C(C(=O)NC2CCN(CCNC(=O)c4cccc(C(F)(F)F)c4)CC2)CCC3)cc1 [TCMDC-141948]	-9.898%
Cc1[nH]c2ccc([N+](=O)[O-])cc2c1C1=CCN(C)CC1 [TCMDC-139186]	-16.2%
Cc1ccc(OC2CCN(c3ccc(C(=O)NC4CC4)cn3)CC2)cc1 [TCMDC-134059]	7.555%
CCOc1cc(C(=O)NC2CCN(Cc3ccccc3)CC2)ccc1-c1nc2cc(Cl)c(F)cc2[nH]1 [TCMDC-140096]	-27.97%
Fc1cc(Cl)ccc1Nc1ccnc2cc(-c3ccc(CN4CCSCC4)o3)ccc12 [TCMDC-138392]	1.462%
Fc1ccc2nc(-c3ccc(-c4cccc(CN5CCN(c6ccncc6)CC5)c4)cc3)[nH]c2c1 [TCMDC-133822]	-6.554%
CCCCCCN1CCCN(Cc2ccc(C(=O)Nc3ccc(Cl)cc3)cc2)CC1 [TCMDC-136416]	35.96%
COc1cc2nc(NCC3CCN(C(=O)c4ccc(-c5ccc(C(=O)N(C)C)cc5C)cc4)CC3)nc(N)c2cc1OC [TCMDC-138182]	-26.73%
Cc1[nH]c(C)c(-c2ccc(Oc3ccc(O)cc3)cc2)c(=O)c1Cl [TCMDC-136135]	-17.77%
O=C(CCCCCNC(=O)c1ccc(O)c(-c2ccc(Cl)c(Cl)c2)c1)NCCN1CCCC1 [TCMDC-140826]	-20.01%
CC(C)(C)c1ccc(N2C(N)=NC(N)=NC2(C)C)cc1Cl [TCMDC-137710]	44.95%
CCOc1ccc(OCC)c(N2CCN(CCCCNC(=O)c3ccc(NC(=O)c4ccc(Cl)cc4)cc3)CC2)c1 [TCMDC-138224]	-9.659%

— article PMC4552634, “A New Set of Chemical Starting Points with Plasmodium falciparum Transmission-Blocking Potential for Antimalarial Drug Discovery” (PLoS ONE, 2015)
